# Compounds without any hit were thinned out: in the full panel of roughly 83,000, 20% have a hit.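 Assay: single dose, 48 h. Readout: percent growth (0 = no net growth; negative = cell death). Active: <10.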 Values without a mark were called inactive. Calls of active or inactive are those of the source.
# Test system: IGROV1 ovarian
# Experiment: NCI-60 one-dose screen, 48 h (100 = growth as untreated, 0 = no growth, -100 = all killed)
# Settings: 10 µM unless noted
# Protocol: Growth inhibition of the IGROV1 human tumor cell line is measured as a screen for anti-cancer activity. Cells are grown in 96 well plates and exposed to the test compound for 48 hours. Compounds are tested at a single concentration, which is 10^-5 M for most compounds. The reported endpoint is percent growth (GI% or GIPRCNT), where numbers from 0 - 100% represent growth inhibition, and numbers from -100% - 0 represent cell death. For example, a value of 40 represents 60% growth inhibition. A value of 0 means no net growth occurred over the course of the experiment. A value of -40 indicates 40% of cells at the beginning of the experiment died by the end of the experiment. A value of -100 means all cells are dead at the end of the experiment.
# NCI-60 Human Tumor Cell Lines Screen was performed using the standard one-dose NCI protocol, which is described in more detail at https://dtp.cancer.gov/discovery_development/nci-60/default.htm.
# Compounds with GIPRCNT values below 10 were considered active. Activity score was based on GIPRCNT using the following formula: […]
# Score is 0 for GIPRCNT values of 100 or above, 50 for GIPRCNT values of 0, and 100 for GIPRCNT values of -100.
row,Structure (SMILES),growth
1,COc1ccc(C(=O)C(C)Br)cc1OC (stereo not given),76.5%
2,COc1c(C)c2c(c(O)c1C/C=C(\C)CCC(=O)OCCN1CCOCC1)C(=O)OC2,13%
3,CCCCSc1cc(C)nc(N)n1,100%
4,Cc1cc([N+](=O)[O-])c(C)cc1C(=O)O,110%
5,O=C(/C=C/c1ccc(Cl)cc1)c1ccccc1,101%
6,Clc1ccccc1[C@@H]1C[C@@H]2Cc3cc(Br)c4ccccc4c3N1O2,48.7%
7,C=C1CC[C@@H]2[C@](C)(COC(C)=O)[C@H](OC(C)=O)CC[C@@]2(C)[C@@H]1CC(Nc1ccc(S(=O)(=O)Nc2cc(C)on2)cc1)C1=CCOC1=O (stereo not given in full),62.6%
8,O=C(Nc1ccc(Cl)cc1)c1cc2c(cc1O)[nH]c1ccccc12,163%
9,Oc1[nH]c2ccc(Cl)cc2c1/C=c1/ccc2c(c1)N=C(c1ccc(C(F)(F)F)cc1)N=2,76.8%
10,Cc1cc(NC(=O)c2ccc(N)cc2)ccc1N=Nc1ccc2c(O)c(N=Nc3ccc(Cl)c(S(=O)(=O)O)c3)c(S(=O)(=O)O)cc2c1,73%
11,COc1ccc(C(=O)/C=C/c2c(Cl)nc3c(c(C)nn3-c3ccccc3)c2-c2ccc(Br)cc2)cc1,116%
12,O=C(Nc1nc(-c2ccccc2)cs1)c1cc(O)c(O)c(O)c1,33.2%
13,COC1CC2CCC(C)C(O)(O2)C(=O)C(=O)N2CCCCC2C(=O)OC(C(C)CC2CCC(O)C(OC)C2)CC(=O)C(C)C=C(C)C(O)C(OC)C(=O)C(C)CC(C)/C=C/C=C/C=C1C (stereo not given),15.5%
14,O=C(CN1CCCCC1)Sc1nnc2sc3ccccc3n12,121%
15,S=C(c1ccccc1)N1CCN(c2cccc(Cl)c2)CC1,107%
16,COc1cc(/C=C/C(=O)c2ccc(F)cc2)ccc1OCCCCCOc1cc2c(cc1OC)C(=O)N1CCCC1C=N2 (stereo not given),-66.5% (active)
17,CC[N+](CC)(CCOCCOCC[N+](CC)(CC)Cc1ccc([N+](=O)[O-])cc1)Cc1ccc([N+](=O)[O-])cc1,125%
18,Cc1cc(O)c2c(c1)C[C@H]1[C@@H]3CC[C@H]4CC(=O)CC[C@]4(C)[C@H]3CC(=O)[C@]21C,126%
19,O=C1C2C3C=CC(O3)C2C(=O)N1Nc1ccccc1 (stereo not given),124%
20,O=C(/C(=C/c1cccc([N+](=O)[O-])c1)c1ccccc1)c1ccccc1,60.4%

row,Structure (SMILES),growth
1,Cc1cc(C)n2nc(SCC(=O)Nc3sc4c(c3C(N)=O)CCC4)nc2n1,-2.56% (active)
2,COc1cc(/C=C/C(=O)Nc2ccc3c(c2)/C(=C\c2cccn2C)C(=O)N3)cc(OC)c1OC,60.4%
3,O=C(Nc1nc2ccccc2s1)c1cc(-c2ccc(F)cc2)n2nc(-c3ccccc3)cc2n1,78%
4,CCCCCCCCSc1ncnc2c1ncn2CO,93.3%
5,C=C(C[C@@](O)(C(=O)Oc1ccccc1)C(=O)C1CCCCC1)c1ccccc1,110%
6,CN(C)c1cccc2c(S(=O)(=O)N[C@H]3CC[C@H]4[C@@H]5CCc6cc(O)ccc6[C@H]5CC[C@]34C)cccc12,33.1%
7,Cn1cc(-c2csc(-c3c[nH]c4ncccc34)n2)c2cc(Br)cnc21,27.3%
8,CCN1C[C@@H](C)n2c(c(O)c3c(=O)n(Cc4ccc(F)c(Cl)c4)nc(C(=O)NC)c32)C1=O,28.7%
9,CC(c1ccccn1)C(C)(O)C(C)c1ccccn1 (stereo not given),112%
10,N#Cc1c2ccccc2c2n1-c1ccccc1OC(c1ccccc1)C2=O (stereo not given),43%
11,CCN(CC)CCOc1ccccc1-n1c(C)ccc1-c1ccccc1,71.4%
12,OC(Cc1cccnc1)c1ccccc1 (stereo not given),114%
13,CC/C=C\C=C/C(=O)N/C=C/CC1Cc2cccc(O)c2C(=O)O1 (stereo not given),79.1%
14,COc1cc(/C=C2\CCC/C(=C\c3ccc(OCC4CO4)c(OC)c3)C2=O)ccc1OCC1CO1 (stereo not given),-12.6% (active)
15,CCCc1cc(=O)n2c(C(=O)Nc3ccccc3OC)c(C(=O)Nc3ccc(F)cc3)sc2n1,-12.6% [30 µM] (active)
16,COc1ccc(/C=C2\NC(=S)NC2=O)cc1,96%
17,COc1cccc(C2C(C#N)=C(N)Oc3cc(OC)ccc32)c1 (stereo not given),10.9%
18,CN(C)c1nc(N)nc(Cn2c(-c3nonc3N)nc3ccccc32)n1,95.7%
19,O=C1Cc2cc(CCN3CCN(CCOCCO)CC3)c(Cl)cc2N1Cc1ccc(-c2ccccc2-c2nn[nH]n2)cc1,107%
20,CCOC(=O)C1=C(COCCN)NC(C)=C(C(=O)OC)C1c1ccccc1Cl (stereo not given),73.6%

# Reference: PubChem BioAssay (NCI)
